Reference: PubChem BioAssay AID1159580 (chemical genetic matrix, 2015)
The campaign covered roughly 5,500 compounds. About 2,000 (36%) were called active. About 18% were inconclusive and are not listed. No stated cut-off is given here; in the data, active means normalized growth mostly below about 0.91 (no sharp cut-off); inconclusive means no clear call, values can overlap the other calls; inactive means mostly above about 0.92. The list shows a part of the results.

Assay: chemical genetic growth profiling, strain panel (AID 1159580);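 further: tested at 20 µM; growth read once vehicle control cultures reached saturation at 30 °C; 1 = growth at the plate median or of vehicle wells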
Conditions: growth OD

Measured: normalized growth

COc1ccc2c(c1)OC[C@@H](Cc1ccc(OC)c(OC)c1)[C@H]2O
inactive: S. cerevisiae deletion strains, locus YJR066W, strain TOR1, stronger effect = lower value 0.913 | S. cerevisiae deletion strains, locus YKL009W, strain mrt4, stronger effect = lower value 0.954 | S. cerevisiae deletion strains, locus YKL068W, stronger effect = lower value 0.973 | S. cerevisiae deletion strains, locus YKL085W, strain MDH1 (second series), stronger effect = lower value 0.976 | S. cerevisiae deletion strains, locus YKL085W, strain MDH1, stronger effect = lower value 0.976 | S. cerevisiae deletion strains, locus YKL160W, strain elf1, stronger effect = lower value 1.01 | S. cerevisiae deletion strains, locus YKL190W, strain CNB1, stronger effect = lower value 0.997 | S. cerevisiae deletion strains, locus YKR026C, strain gcn3, stronger effect = lower value 1 | S. cerevisiae deletion strains, locus YKR091W, strain srl3, stronger effect = lower value 1 | S. cerevisiae deletion strains, locus YLL001W, strain dnm1, stronger effect = lower value 0.979 | S. cerevisiae deletion strains, locus YLL026W, stronger effect = lower value 0.996 | S. cerevisiae deletion strains, locus YLL041C, strain sdh2, stronger effect = lower value 1 | S. cerevisiae deletion strains, locus YLR027C, strain aat2, stronger effect = lower value 1.01 | S. cerevisiae deletion strains, locus YLR058C, strain SHM2, stronger effect = lower value 1 | S. cerevisiae deletion strains, locus YLR102C, strain apc9, stronger effect = lower value 0.981 | S. cerevisiae deletion strains, locus YLR113W, strain HOG1, stronger effect = lower value 0.871 | S. cerevisiae deletion strains, locus YLR221C, strain rsa3, stronger effect = lower value 1.01 | S. cerevisiae deletion strains, locus YLR258W, strain gsy2, stronger effect = lower value 0.994 | S. cerevisiae deletion strains, locus YLR262C, strain YPT6, stronger effect = lower value 0.641 | S. cerevisiae deletion strains, locus YLR268W, strain sec22, stronger effect = lower value 0.997 | S. cerevisiae deletion strains, locus YLR320W, strain mms22, stronger effect = lower value 1.01 | S. cerevisiae deletion strains, locus YLR330W, strain CHS5, stronger effect = lower value 0.984 | S. cerevisiae deletion strains, locus YLR342W, strain FKS1 (second series), stronger effect = lower value 1.02 | S. cerevisiae deletion strains, locus YLR342W, strain FKS1, stronger effect = lower value 1 | S. cerevisiae deletion strains, locus YLR357W, strain rsc2, stronger effect = lower value 1.01 | S. cerevisiae deletion strains, locus YLR370C, strain arc18, stronger effect = lower value 1 | S. cerevisiae deletion strains, locus YLR371W, strain rom2, stronger effect = lower value 0.96 | S. cerevisiae deletion strains, locus YLR384C, strain iki3, stronger effect = lower value 1.01 | S. cerevisiae deletion strains, locus YLR418C, strain cdc73, stronger effect = lower value 1.04 | S. cerevisiae deletion strains, locus YML016C, strain PPZ1, stronger effect = lower value 1 | S. cerevisiae deletion strains, locus YML032C, strain rad52, stronger effect = lower value 0.975 | S. cerevisiae deletion strains, locus YML120C, strain ndi1, stronger effect = lower value 1 | S. cerevisiae deletion strains, locus YML124C, strain tub3, stronger effect = lower value 0.976 | S. cerevisiae deletion strains, locus YMR058W, strain fet3, stronger effect = lower value 1.02 | S. cerevisiae deletion strains, locus YMR078C, strain ctf18, stronger effect = lower value 0.977 | S. cerevisiae deletion strains, locus YMR125W, strain sto1, stronger effect = lower value 1.01 | S. cerevisiae deletion strains, locus YMR129W, stronger effect = lower value 1.01 | S. cerevisiae deletion strains, locus YMR205C, strain PFK2, stronger effect = lower value 0.966 | S. cerevisiae deletion strains, locus YMR223W, strain ubp8, stronger effect = lower value 0.976 | S. cerevisiae deletion strains, locus YMR231W, strain pep5, stronger effect = lower value 0.981 | S. cerevisiae deletion strains, locus YMR307W, strain GAS1, stronger effect = lower value 1.11 | S. cerevisiae deletion strains, locus YNL067W, strain RPL9B, stronger effect = lower value 1.02 | S. cerevisiae deletion strains, locus YNL071W, strain lat1, stronger effect = lower value 1 | S. cerevisiae deletion strains, locus YNL153C, strain GIM3, stronger effect = lower value 1.03 | S. cerevisiae deletion strains, locus YNL183C, strain NPR1, stronger effect = lower value 0.867 | S. cerevisiae deletion strains, locus YNL209W, strain ssb2, stronger effect = lower value 1.02 | S. cerevisiae deletion strains, locus YNL233W, strain BNI4, stronger effect = lower value 1.02 | S. cerevisiae deletion strains, locus YNL248C, strain rpa49, stronger effect = lower value 1.01 | S. cerevisiae deletion strains, locus YNL250W, strain rad50, stronger effect = lower value 0.962 | S. cerevisiae deletion strains, locus YNL271C, strain bni1, stronger effect = lower value 0.977 | S. cerevisiae deletion strains, locus YNL298W, strain CLA4, stronger effect = lower value 0.991 | S. cerevisiae deletion strains, locus YNL307C, strain MCK1, stronger effect = lower value 0.971 | S. cerevisiae deletion strains, locus YNL322C, strain KRE1 (second series), stronger effect = lower value 0.973 | S. cerevisiae deletion strains, locus YNR049C, strain mso1, stronger effect = lower value 1.01 | S. cerevisiae deletion strains, locus YNR052C, strain pop2, stronger effect = lower value 0.978 | S. cerevisiae deletion strains, locus YOL012C, strain htz1 1.24 | S. cerevisiae deletion strains, locus YOL147C, strain pex11, stronger effect = lower value 0.983 | S. cerevisiae deletion strains, locus YOR001W, strain rrp6, stronger effect = lower value 1.03 | S. cerevisiae deletion strains, locus YOR061W, strain CKA2, stronger effect = lower value 0.999 | S. cerevisiae deletion strains, locus YOR069W, strain VPS5, stronger effect = lower value 0.995 | S. cerevisiae deletion strains, locus YOR070C, strain gyp1, stronger effect = lower value 1 | S. cerevisiae deletion strains, locus YOR080W, strain dia2, stronger effect = lower value 1.01 | S. cerevisiae deletion strains, locus YOR083W, strain WHI5, stronger effect = lower value 0.997 | S. cerevisiae deletion strains, locus YOR106W, strain vam3, stronger effect = lower value 0.99 | S. cerevisiae deletion strains, locus YOR136W, strain idh2, stronger effect = lower value 0.986 | S. cerevisiae deletion strains, locus YOR144C, strain elg1, stronger effect = lower value 0.995 | S. cerevisiae deletion strains, locus YOR184W, strain ser1, stronger effect = lower value 0.964 | S. cerevisiae deletion strains, locus YOR231W, strain MKK1, stronger effect = lower value 0.93 | S. cerevisiae deletion strains, locus YOR265W, strain rbl2, stronger effect = lower value 1.01 | S. cerevisiae deletion strains, locus YOR270C, strain vph1, stronger effect = lower value 1.01 | S. cerevisiae deletion strains, locus YOR290C, strain snf2, stronger effect = lower value 0.987 | S. cerevisiae deletion strains, locus YOR316C, strain cot1, stronger effect = lower value 0.969 | S. cerevisiae deletion strains, locus YPL051W, strain arl3, stronger effect = lower value 0.997 | S. cerevisiae deletion strains, locus YPL078C, strain atp4, stronger effect = lower value 1.02 | S. cerevisiae deletion strains, locus YPL106C, strain sse1, stronger effect = lower value 1.03 | S. cerevisiae deletion strains, locus YPL240C, strain hsp82, stronger effect = lower value 1.01 | S. cerevisiae deletion strains, locus YPL241C, strain CIN2, stronger effect = lower value 1 | S. cerevisiae deletion strains, locus YPL256C, strain CLN2, stronger effect = lower value 0.907 | S. cerevisiae deletion strains, locus YPR119W, strain clb2, stronger effect = lower value 0.974 | S. cerevisiae deletion strains, locus YPR141C, strain kar3, stronger effect = lower value 0.979 | S. cerevisiae deletion strains, locus YPR163C, strain tif3, stronger effect = lower value 0.974 | S. cerevisiae deletion strains, locus YPR167C, strain met16, stronger effect = lower value 0.959 | S. cerevisiae deletion strains, strain wtn01, stronger effect = lower value 0.97 | S. cerevisiae strains, strain wild type, stronger effect = lower value 0.995
active: S. cerevisiae deletion strains, locus YKR001C, strain vps1, stronger effect = lower value 0.84 | S. cerevisiae deletion strains, locus YLR039C, strain RIC1, stronger effect = lower value 0.675 | S. cerevisiae deletion strains, locus YLR262C, strain YPT6 (second series), stronger effect = lower value 0.755
